# Screening results deposited in PubChem BioAssay by National Center for Advancing Translational Sciences (NCATS).
# p53ts 39C tox: p53ts cell cytotoxicity, nonpermissive temperature | Potency, µM (top dose mostly 46.1 µM), for inactives: top-dose activity change, negative = cell killing, most hits filed as cytotoxic | hit rate 1.5% among 130,000 | H1299-p53A138V viability at 39C, ATP luminescence, 24 h; note: % is set by controls: 0 for no effect and ±100 for the full control effect; nearly all actives have a fitted effect of over 55% in size
# FLuc inh: blocks Photinus pyralis firefly luciferase activity. Potency, µM (highest dose often 57.1 µM), inactives show at the highest dose activity change, negative = inhibition, hits mostly inhibitors. purified firefly luciferase, luminescence, 8 min. hit rate 2.2% among 72,000; note: % is set by controls: 0 for no effect and ±100 for the full control effect; nearly all actives have a fitted effect of over 40% in size
# Target sequence (P08659 whole entry, looked up): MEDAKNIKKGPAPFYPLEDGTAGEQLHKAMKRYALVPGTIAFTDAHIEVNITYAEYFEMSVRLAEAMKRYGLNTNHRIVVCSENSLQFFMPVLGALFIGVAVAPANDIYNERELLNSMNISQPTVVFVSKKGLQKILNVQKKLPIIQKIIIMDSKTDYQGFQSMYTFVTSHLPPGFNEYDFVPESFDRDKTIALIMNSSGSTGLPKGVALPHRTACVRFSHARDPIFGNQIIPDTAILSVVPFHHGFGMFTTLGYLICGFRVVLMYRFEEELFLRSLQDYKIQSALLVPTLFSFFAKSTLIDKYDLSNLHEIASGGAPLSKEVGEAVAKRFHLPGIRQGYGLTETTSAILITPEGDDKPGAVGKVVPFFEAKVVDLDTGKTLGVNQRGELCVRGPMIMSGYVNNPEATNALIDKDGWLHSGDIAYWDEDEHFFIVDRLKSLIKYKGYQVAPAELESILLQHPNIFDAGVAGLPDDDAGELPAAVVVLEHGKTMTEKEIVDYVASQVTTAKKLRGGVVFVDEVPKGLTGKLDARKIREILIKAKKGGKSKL
#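 qHTS concentration-response profiling: light output of P. pyralis luciferase with luciferin and 10 uM ATP, imidazole buffer pH 7.2. Read by luminescence after 8-min room-temperature incubation.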
# IkB signaling: suppresses IkB signaling in ABC-DLBCL reporter cells. hit rate 0.04% among 110,000. AID 445. ABC-DLBCL IkBa-CBG/CBR dual luciferase ratio, 4 h; response scale: scaled: untreated 0%, proteasome inhibitor 100%. Potency, µM (top dose mostly 57.1 µM), for the others: at the top dose IkBa stabilization activation; active = well fitted curve in the direction sought with a large enough effect in the signal ratio, not every such curve was filed as active; inconclusive = small, poorly fitted or top-dose-only effect, or a change in a side signal; the % refers to the signal ratio;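 note: the direction sought is a rising ratio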
#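 Luminescence ratio of IκBα-fused green versus native red beetle luciferase in OCI-Ly3 cells, 4 h post-doxycycline with compound; red signal alone, scaled from basal (0%) to zero light (-100%), flagged nonspecific or cytotoxic effects.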
# p53ts 32C tox: cytotoxicity in p53ts cells at permissive temperature. H1299-p53A138V at 32C, ATP luminescence viability, 24 h. AID 924. hit rate 0.93% among 130,000. Potency, µM (highest dose often 46.1 µM), inactives show top-dose activity change, negative = cytotoxicity, most hits filed as cytotoxic;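 note: 0% = DMSO and -100% = full killing by reference compound; nearly all actives have a fitted effect of over 55% in size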
#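 Cells: H1299 p53ts (A138V), 600/well, pre-incubated 16–30 h at 37C. Cpd up to 46 uM, 24 h, 32C. Readout: ATPlite luminescence, 20 min RT. Normalization: DMSO vs tamoxifen 100 uM. AC50 by Hill equation.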
# Peg3 imprint: inducers of genomic imprint erasure in mouse ES cells; mouse ES Peg3-LacZ reporter, beta-gal luminescence, 40 h; Potency, µM (doses to about 60.7 µM), for the others: top-dose activity change, positive = activation, most hits filed as activators; hit rate 0.02% among 110,000
#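 Gelatin-coated wells received 300 freshly trypsinized female ES cells with a Peg3LacZ-Neo reporter on the maternal allele, then incubated 40 hours at 37C. BetaGlo was added for 5 minutes at room temperature before a single luminescence read.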
# The depositor's hits bear a star; ? = inconclusive; / = no result given; ! = not confirmed by another sample; [ ] = dose if it differs, or a comment. Most compounds without a hit are left out; they make up all but 2.4% or so of the library. Unless noted, calls come from the whole dose curve; as a rule, active = well fitted curve in the direction sought with a large enough effect; inconclusive = small, poorly fitted or top-dose-only effect, or another doubt; inactive = no such curve, though single readings can be large; an effect the other way counts as inactive or inconclusive. Potency is the fitted concentration of half-maximal effect.
SMILES,p53ts 39C tox,FLuc inh,IkB signaling,p53ts 32C tox,Peg3 imprint
CCC(=O)Nc1ccc2oc(-c3cccc(C)c3)nc2c1,?,2.5µM*,4%,13µM*,-91%
COC(=O)c1ccc(CSc2nc3ccncc3n2Cc2ccc(F)cc2)cc1,-21%,/,?,-7%,-11%[10.9 µM]
CCC(C)Cn1c(/C=C/c2ccccc2)nc2ccccc21 (stereo not given),13µM*,/,?,?,-14%[10.9 µM]
O=C(Nc1ccc2c(c1)OCO2)c1ccc(Br)s1,?,13µM*,?,13µM*,-46%
CCc1nc(SCC(=O)N2CCCC2)c2ccccc2n1,-15%,-2%,1%,-3%,-3%
CN1C(=O)c2ccccc2Sc2ccc(NC(=O)NCc3cccc(Cl)c3)cc21,45%,/,?,5%,9%[10.9 µM]
Cc1ccc2nc(-c3ccccc3)cn2c1,0.63µM*,0.25µM*,?,0.5µM*,-93%
O=C(Cn1c(=O)n2nc(-c3cccc(F)c3)nc2c2ccccc21)N1CCN(c2ccccc2F)CC1,23%,/,1%,-3%,19%[10.9 µM]
CN(C)CCCN1c2ccccc2CCc2ccc(Cl)cc21,20µM*!,0%[25.5 µM],?,-12%,-11%
Clc1ccc(-c2nnc(-c3ccccc3Cl)o2)cc1,?,13µM*,9%,?,-61%
Cc1ccc(CNC(=O)Cn2ncc3c(C)n(Cc4ccc(Cl)cc4)c(C)c3c2=O)cc1,16µM*,/,?,-15%,-9%[10.9 µM]
Clc1ccccc1-c1ccc2ncnc(N3CCNCC3)c2c1,5%,3%[2.29 µM],-1%[11.4 µM],28%,10µM*
COc1ccc2nc3oc(C(=O)N4CCCCC4)cc3cc2c1,?,13µM*,?,?,-39%
Cc1[nH]n(-c2ccccc2)c(=O)c1/C=N/c1ccccn1,?,-10%,3%,?,-38%
Cc1nn2c3c(cnc2c1-c1ccccc1)C(=O)CCC3,-6%,1%,-2%,-10%,-1%
CCOc1ccccc1CNC(=O)CN1C(=O)CCc2cc(S(=O)(=O)N3CCCCC3)ccc21,-14%,/,-1%,10%,-8%[10.9 µM]
O=C(CSc1nnc2[nH]c(=O)cc(-c3ccccc3)n12)Nc1cc(C(F)(F)F)ccc1Cl,1.3µM*,/,?,0.63µM*,16%[10.9 µM]
Cc1ccc(CNC(=O)Cn2ccn(-c3ccc(F)cc3)c(=O)c2=O)cc1,-1%,/,-1%,-7%,-13%[10.9 µM]
Cc1cccc(-c2nc(CN3CCCC(C(=O)NCCc4ccc(Cl)cc4)C3)c(C)o2)c1 (stereo not given),13µM*,/,?,?,-13%[10.9 µM]
O=C(Nc1nc2c(F)cccc2s1)c1ccc2c(c1)OCCO2,5µM*,/,?,10µM*,-30%[10.9 µM]
CN(C)S(=O)(=O)c1cccc(C(=O)Nc2cc(Cl)ccc2O)c1,-27%,13µM*,?,-18%,-27%
CC(=O)c1ccc(NC(=O)/C=C/c2ccc(C)o2)cc1,10µM*,/,?,7.9µM*,-11%[10.9 µM]
CC(=O)OC(C)(C)N=Nc1ccc(Br)cc1,/,4%[11.4 µM],0%[11.4 µM],/,/
O=C(N/N=C/c1c[nH]c2ccccc12)c1cc(-c2ccc3ccccc3c2)n[nH]1,16µM*,/,/,?,/
CCOC(=O)c1c(C)c(-c2ccccc2)n(CC(=O)NC2CCCCCC2)c1C,-23%,/,0%,0%,-8%[10.9 µM]
SMILES,p53ts 39C tox,FLuc inh,IkB signaling,p53ts 32C tox,Peg3 imprint
FC(F)(F)c1cc(CO[C@@H]2CCCN[C@H]2c2ccccc2)cc(C(F)(F)F)c1,20µM*,-1%,-7%,?,/
CC(C)(C)C(=O)Nc1ccc(-c2nc3ccc(NC(=O)C(C)(C)C)cc3[nH]2)cc1,?,/,-6%,7.9µM*,-13%[10.9 µM]
Oc1cc(O)c2c(c1)O[C@H](c1ccc(O)c(O)c1)[C@@H](O)[C@@H]2c1c(O)cc(O)c2c1O[C@@H](c1ccc(O)c(O)c1)[C@H](O)C2,13%[9.22 µM],0%[11.4 µM],0%[11.4 µM],0%[9.22 µM],-2%[10.9 µM]
CCOC(=O)Nc1nc(-c2ccccc2)c(C)s1,-6%[9.22 µM],0%[11.4 µM],0%[11.4 µM],-2%[9.22 µM],-7%[10.9 µM]
COc1ccc(OC)c(NC(=O)c2nc(S(=O)(=O)Cc3ccc(F)cc3)ncc2Cl)c1,10µM*,/,-2%,?,-35%[10.9 µM]
O=C(Nc1ccc2nc(-c3ccc(Br)o3)[nH]c2c1)c1cccs1,?,13µM*,?,-26%,-16%
CC(C)Oc1ccc2c(=O)c(-c3ccccc3)coc2c1,/,5µM*,/,/,-60%
CC1CCN(c2ccc(-c3cccc(NS(=O)(=O)c4cccs4)c3)nn2)CC1,3.2µM*,/,?,10µM*,-14%[10.9 µM]
Cc1nc(Nc2nc(-c3ccccc3)cc(=O)[nH]2)nc2ccccc12,-23%,10µM*,?,-17%,-24%
Cc1cc(-c2ccc(C)c(S(=O)(=O)N(C)c3ccc(C)c(C)c3)c2)on1,-12%,/,?,-12%,-18%[10.9 µM]
CCc1cc2c(=O)c(-c3nc4ccccc4[nH]3)coc2cc1OC(=O)N1CCOCC1,/,1%[25.5 µM],/,/,/
Cc1cc(NC(=O)CSc2cn(CCNC(=O)c3ccc(Cl)cc3)c3ccccc23)no1,11%,-2%,-2%,5%,-19%
O=c1[nH]ncc2ccccc12,2%,/,?,6%[1.84 µM],-3%
CCCC(=O)Nc1cccc(-c2nc3cc(C)c(C)cc3o2)c1,?,7.9µM*,2%,16µM*,-45%
COc1ccccc1NC(=O)CN1CCN(CC(=O)Nc2ccc3c(c2)OCCO3)CC1,25µM*,0%,?,9%,-7%
COc1ccc(C(=O)NCC(c2ccc(N(C)C)cc2)N2CCc3ccccc32)cc1 (stereo not given),10µM*,/,3%,-13%,-15%[10.9 µM]
CC(C)CN1C(=O)c2ccc(C(=O)Nc3ccncc3)cc2C1=O,-1%,-2%,7%,-3%,-20%
COC(=O)c1ccccc1NC(=O)c1ccc2c(c1)CCN2S(C)(=O)=O,-27%,/,-1%,-2%,-6%[10.9 µM]
Fc1ccc(Cc2cn3cc(-c4ccc(Cl)cc4)nc3s2)cc1,-10%,/,4%,?,-7%[10.9 µM]
O=C(NCCc1ccccc1)C(=O)NCC(c1cccnc1)N1CCN(c2ccc(F)cc2)CC1 (stereo not given),20µM*,/,-3%,?,-19%[10.9 µM]
Oc1c(C(Nc2ccccn2)c2ccccn2)ccc2cccnc12 (stereo not given),4µM*,0%,?,-5%,-23%
CC(=O)NCCN=Cc1sc2ccccc2c1O,-4%,/,/,-2%,/
CCC(=O)Nc1ccc(NC(=O)c2cc3ccccc3o2)cc1,-6%,-21%,-2%,-9%,-29%
Oc1ccc(CN2CCN(Cc3ccccc3)CC2)c2cccnc12,-23%,1%,1%,?,-44%
